# Compound activity: PubChem BioAssay, Sanford-Burnham Center for Chemical Genomics
# SENP8 block-1: SENP8 protease inhibitors, primary screen, biochemical, luminescence | Sentrin-specific protease 8 (Homo sapiens), Q96LD8 | purified SENP8, Z-RLRGG-aminoluciferin cleavage | inhibition, % at 10 µM | 1.2% of 330,000 active | AID 2540, 2010; in the data active = inhibition above about 50%
# Target sequence (Q96LD8 whole entry, looked up): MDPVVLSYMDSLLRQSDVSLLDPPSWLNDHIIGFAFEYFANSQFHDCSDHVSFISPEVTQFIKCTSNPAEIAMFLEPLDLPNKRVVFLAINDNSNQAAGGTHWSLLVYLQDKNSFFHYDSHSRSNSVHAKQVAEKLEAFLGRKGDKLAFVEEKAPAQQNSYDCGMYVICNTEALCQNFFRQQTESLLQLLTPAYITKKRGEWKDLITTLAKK
# SENP8 block-2: human SENP8 protease inhibitors, primary screen, biochemical, fluorescence, Nedd8 protein substrate, uHTS; recombinant SENP8; AID 602440, 2012; 0.64% of 360,000 active; inhibition, % at 20 µM; in the data active = inhibition mostly above about 40%, no sharp cut-off; inactive = mostly below about 27%
# PPC-1+TRAIL kill: compounds killing PPC-1 cancer cells with TRAIL present, primary screen, TRAIL potentiator project, ATPLite luminescence, uHTS; PPC-1 cells + TRAIL, ATPLite viability luminescence; AID 1443, 2008; cell killing (% activity), % at 4 µM or 5 µM; 0.41% of 220,000 active;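 active = cell killing above 50% in the first pass at 4 µM, then a duplicate retest at 5 µM averaging 50% or more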;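 note: plate controls were cells with TRAIL plus DMSO for no effect and medium-only wells lacking cells for full effect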
# SENP6 block: SENP6 protease inhibitors, primary screen, biochemical, luminescence, uHTS; Sentrin-specific protease 6 (Homo sapiens), Q9GZR1; inhibition, % at 10 µM; 1.8% of 330,000 active; Recombinant SENP6 catalytic domain, aminoluciferin luminescence;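 active = inhibition above about 50% at the single tested dose, limit read from the data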;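 note: plate controls were DMSO wells with enzyme for no effect and DMSO wells lacking enzyme for full effect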
# C8 TRAIL sens: viability loss with TRAIL in NB7+C8 cells, primary screen, TRAIL sensitizer project, cell-based, ATPlite luminescence; inhibition (viability loss, TRAIL sensitization), % at 10 µM; 1% of 360,000 active; AID 624354, 2012;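 active = compounds causing at least 50% loss of cell viability in the single-dose screen, relative to plate controls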
# SENP7 block: SENP7 protease inhibitors, primary screen, biochemical, luminescence, uHTS; inhibition, % at 5 µM; recombinant SENP7, Z-RLRGG-aminoluciferin luminescence, 40 min; 1.5% of 330,000 active;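 active = inhibition above about 50% at the single test dose, limit read from the data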;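 note: plate controls were DMSO with enzyme for no effect and no enzyme buffer wells for full effect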
# SENP8 confirm: SENP8 protease inhibitors, retest, confirmation, biochemical, luminescence, single concentration; shares compounds with SENP7 block; Recombinant SENP8, Z-RLRGG-aminoluciferin luminescence, 60 min; inhibition, % at 12.5 µM; 40% of 6,200 active; AID 488912, 2010;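 active = mean inhibition across replicates above about 50%, limit read from the data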
# SENP6 confirm: SENP6 protease inhibitors, confirmation, biochemical, luminescence, single concentration; 58% of 6,200 active; inhibition, % at 12.5 µM; recombinant SENP6, Z-RLRGG-aminoluciferin luminescence; shares compounds with SENP7 block
# SENP7 conf: SENP7 protease inhibitors, retest, confirmation, biochemical, luminescence, single concentration. shares compounds with SENP7 block. recombinant SENP7, Z-RLRGG-aminoluciferin luminescence, 40 min. inhibition, % at 12.5 µM. 69% of 6,200 active. AID 488917, 2010
# Casp3 select: caspase-3 protease inhibitors, confirmation, selectivity assay for SENP inhibitor project, biochemical, single concentration; purified caspase-3, Z-DEVD-aminoluciferin luminescence, 60 min; shares compounds with SENP7 block; AID 488918, 2010; 60% of 6,200 active; inhibition, % at 12.5 µM;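 active = mean inhibition above about 50%, limit read from the data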;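 note: plate controls were enzyme with DMSO for no effect and wells without caspase-3 for full effect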
# Target sequence (P42574 28-227 limits assumed): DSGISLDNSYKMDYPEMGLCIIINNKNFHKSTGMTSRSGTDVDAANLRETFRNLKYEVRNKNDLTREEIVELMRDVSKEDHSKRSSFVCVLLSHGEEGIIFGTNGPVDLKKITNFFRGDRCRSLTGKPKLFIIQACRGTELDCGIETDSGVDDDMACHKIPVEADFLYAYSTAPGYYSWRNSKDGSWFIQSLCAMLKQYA
# Luc interf: interferes with luciferase luminescence in SENP counter-screen. shares compounds with SENP7 block. inhibition, % at 12.5 µM. 39% of 6,200 active. Pre-incubated SENP8/Z-RLRGG-aminoluciferin, luciferase luminescence interference;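 active = mean inhibition above about 50% when retested at one dose, limit read from the data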;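 note: plate controls were DMSO wells with completed reaction for no effect and substrate without enzyme for full effect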
# * marks the source's active call; other numbers are inactive results; i = inactive; · = no result shown. Rows were chosen to be rich in hits. Some 3% of all compounds tested hit in one or more screens of this group.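 Rule for the calls, unless noted: active = mean inhibition above about 50% in the one-dose retest (limit read from the data); inactive = the rest.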
SMILES,SENP8 block-1,SENP8 block-2,PPC-1+TRAIL kill,SENP6 block,C8 TRAIL sens,SENP7 block,SENP8 confirm,SENP6 confirm,SENP7 conf,Casp3 select,Luc interf
CCOC(=O)c1ccc(Nc2cc(C)nc(-c3ccccc3)n2)cc1,-13,-172,·,-6,26,2,·,·,·,·,·
CC(=O)Nc1nc(-c2ccc3c(c2)OCO3)cs1,9,27,15,52*,18,41,27,24,56*,52*,22
Cc1cccc(/N=C/c2c(O)[nH]c3ccccc23)n1,75*,-3,20,88*,42,3,4,73*,94*,72*,38
COc1ccc2[nH]c3c(NCCCOC(C)C)ncnc3c2c1,90*,-267,·,93*,14,96*,90*,93*,101*,96*,93*
O=C(CN1C(=O)c2ccccc2C1=O)NC1CCS(=O)(=O)C1 (stereo not given),·,19,·,·,-17,·,·,·,·,·,·
CCOC(=O)c1ccc(NC(=O)c2nc[nH]c2C(=O)N[C@@H](C)CO)cc1,·,-9,·,·,-8,·,·,·,·,·,·
CSc1nsc2nc(=O)c(/C=C3\C=Nc4ccccc43)c(N)n12,72*,-7,-5,86*,-10,39,69*,72*,92*,41,76*
C/C(=N\NC(=O)c1c(Br)c(C)nn1C)c1ccc(NC(=O)c2ccoc2C)cc1,1,3,28,16,1,3,·,·,·,·,·
COc1ccc(-c2csc(C(C)(O)c3cccnc3)n2)cc1 (stereo not given),·,8,·,·,20,·,·,·,·,·,·
O=C(Nc1ccccc1)Nc1ccc2snnc2c1,38,-1,24,62*,-2,62*,56*,54*,77*,39,63*
CCN(C(=S)Nc1cccnc1)c1cccc2ccccc12,51*,-376,26,87*,-2,54*,-8,-4,-1,-1,-5
CCc1ccc(N2CC(C(=O)N3CCN(S(=O)(=O)c4cccc(F)c4)CC3)CC2=O)cc1 (stereo not given),·,8,·,·,-3,·,·,·,·,·,·
COCCn1c(N)c(C(=O)NCc2cccs2)c2nc3ccccc3nc21,87*,-280,6,84*,11,64*,-8,3,-4,3,-4
CSc1nc2ccc(NC(=O)c3ccccn3)cc2s1,90*,-44,·,78*,82*,93*,52*,86*,98*,93*,17
COCCNC(=O)CSc1nc2nn(-c3ccccc3)c(=O)c-2c2n1CCCCC2,-3,18,-5,-5,-1,4,·,·,·,·,·
Cc1cccc(CSc2cn(CC(=O)N3CCOCC3)c3ccccc23)c1,72*,19,3,65*,4,74*,87*,87*,96*,70*,59*
Cc1ccc(-c2nc(-c3ccccc3)no2)cc1,96*,6,11,63*,37,98*,78*,86*,95*,91*,50*
CN1CC=C2C(C#N)=C(N)C(C#N)(C#N)[C@H](c3ccoc3)[C@H]2C1,27,i,1,76*,5,41,12,10,2,-2,-7
Cc1cccc(/C=N\N=C\c2cccc(C)c2)c1,17,23,·,63*,-15,51*,19,54*,81*,38,36
Cc1ccc(C)c(S(=O)(=O)NC(C)C(=O)NCc2ccccn2)c1 (stereo not given),5,7,·,3,-9,2,·,·,·,·,·
O=C(N/N=C/c1ccc2nccnc2c1)c1ccncc1,-6,-14,-2,7,24,6,·,·,·,·,·
O=C(C1CC=CCC1)N1CCC(CO)(Cc2ccc(Cl)cc2)CC1 (stereo not given),2,12,15,3,-4,31,·,·,·,·,·
CS(=O)(=O)c1ccc2nc(NC(=O)Nc3ccccc3F)sc2c1,6,-7,·,33,13,72*,-7,-2,1,5,-3
Cc1ccn(CC(=O)N2CCCC(N3CCN(c4ccccc4F)CC3)C2)n1 (stereo not given),-2,10,·,-9,9,3,·,·,·,·,·
COc1ccccc1/C=C/c1nc2ccc(OC(C)=O)cc2c(=O)o1,64*,-498,·,72*,1,65*,13,7,17,14,-1
SMILES,SENP8 block-1,SENP8 block-2,PPC-1+TRAIL kill,SENP6 block,C8 TRAIL sens,SENP7 block,SENP8 confirm,SENP6 confirm,SENP7 conf,Casp3 select,Luc interf
Cc1cccc(-c2nc(=S)c3c(o2)CCCC3)c1,52*,5,20,62*,13,72*,52*,49,76*,43,51*
Cc1ccc(-n2ncc3c2ncn2c(C)nnc32)cc1C,47,-246,35,54*,32,-9,50,45,73*,76*,13
Cn1ccc2c(/C=C/c3ccc(F)cc3)cc3c(c21)C1CCC3C1 (stereo not given),·,-352,·,·,17,·,·,·,·,·,·
C/C(=N\NC(=O)c1cc(Br)ccc1O)c1ccccn1,78*,-88,·,87*,21,56*,41,85*,84*,91*,29
CCOC(=O)c1[nH]ncc1CN1CCc2ccc(NC(=O)C3CCCO3)cc2C1 (stereo not given),2,-10,·,-8,-13,-1,·,·,·,·,·
O=C(CC(Nc1ccccc1Cl)C(=O)OCC(=O)c1cccs1)c1ccccc1 (stereo not given),-7,24,22,-4,14,-9,·,·,·,·,·
Clc1ccc(OCc2cc(-c3ccccc3)no2)c(Cl)c1,82*,5,26,84*,44,3,10,18,18,49,1
